High-throughput results from PubChem.
Only some compounds are listed: those with a hit (about 19% of all), similar ones and a draw of the others.
IL1B secr inh: blocks inflammasome-driven IL-1 beta release | hit rate 4.7% among 360,000 | THP-1 LPS/ATP IL-1B secretion, AlphaLISA, 16 h; active compounds read low | AID 743279 | activity change, % at 57.5 µM; in the data active means activity change below about -50%; inconclusive means mostly about -30% to -49%
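Secreted IL-1B measured by AlphaLISA bead assay after 16 h compound exposure of THP-1 cells; compounds (final up to 57.5 uM) added 1 h before LPS (250 ng/mL) and ATP (1.25 mM) stimulation; lower signal means less secretion.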
HT1080-NT tox: kills 2HG-producing HT-1080-NT fibrosarcoma cells. HT-1080-NT fibrosarcoma viability, CellTiter-Glo ATP luminescence, 48 h. Potency, µM (top dose mostly 46.1 µM), inactives show at the highest dose activity, negative = less viability, hits mostly cytotoxic. hit rate 1.6% among 360,000;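 further: NT is the 2HG producing partner of a matched IDH1 knockdown line; potency means the concentration at half of the fitted maximal effect; 0% = DMSO-treated cells and -100% = media-only wells without cells; nearly all actives have a fitted effect of over 55% in size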
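Compounds were tested in concentration-response format on HT-1080-NT cells for 48 hours at 37 degrees C. Cell viability came from CellTiter-Glo luminescence; curves were classified by r2, response magnitude and activity.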
HT1080 IDH1KD tx: toxicity to HT-1080 IDH1 knockdown cells (counter line); hit rate 2% among 360,000; Potency, µM (doses to about 46.1 µM), for inactives: top-dose activity, negative = toxicity, actives largely listed as cytotoxic; HT-1080 IDH1 knockdown viability, ATP luminescence, 48 h;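 further: potency means the concentration at half of the fitted maximal effect; 0% = DMSO wells and -100% = cell-free medium wells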
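In this qHTS, HT-1080 cells depleted of IDH1 are exposed for 48 h at 37 °C to compound titrations. Toxicity is scored from CellTiter-Glo luminescence, with DMSO as full viability and medium alone as none.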
DT40 TDP1 CPT: DT40-hTDP1 cell growth loss with CPT. chicken DT40 Tdp1-/-;hTDP1 cells + 20 nM CPT, ATP luminescence, 48 h. Potency, µM (highest dose often 46.2 µM), for the others: top-dose activity change, negative = growth inhibition, usual class: inhibitors. AID 686979. hit rate 12% among 420,000; further: potency means the concentration at half of the fitted maximal effect; nearly all actives have a fitted effect of over 55% in size
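Chicken DT40 Tdp1-/- cells complemented with human TDP1, 400 cells/well, exposed to compounds plus 20 nM camptothecin for at least 48 h at 37 C; viability read as ATP content by CellTiter-Glo luminescence.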
TDP1 cell noCPT: qHTS for Inhibitors of human tyrosyl-DNA phosphodiesterase 1 (TDP1): qHTS in cells in absence of CPT; Potency, µM (top dose mostly 46.2 µM), for the others: at the highest dose activity change, negative = growth inhibition, usual class: inhibitors; DT40 Tdp1-/- hTDP1 cells, no CPT, ATP luminescence, 48 h; hit rate 15% among 420,000; further: potency means the concentration at half of the fitted maximal effect; nearly all actives have a fitted effect of over 55% in size
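Seeded 400 DT40-hTDP1 cells/well (vehicle DMSO, no 20 nM CPT); pinned compounds; ≥48 hr at 37 °C; CellTiter-Glo luminescence as viability measure.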
Numbers without * were called inactive. Unless noted, the call rests on the fitted dose curve; in most records, active means well fitted curve in the direction sought with a large enough effect; inconclusive means small, poorly fitted or top-dose-only effect, or another doubt; inactive means no such curve, though single readings can be large; an effect the other way counts as inactive or inconclusive. Unless noted, on the % scale 0 is the no-effect control and ±100 the full control effect.

For CCN1C(=O)[C@@H]2[C@@H](c3ccc(SC4CCCCC4)c(OC)c3)N3CCC[C@@]3(C(=O)OC)[C@@H]2C1=O the results were IL1B secr inh -3, HT1080-NT tox -1%, HT1080 IDH1KD tx -1%, DT40 TDP1 CPT 23µM* and TDP1 cell noCPT inconclusive.
COc1ccccc1-c1ccc2c(c1)C(C)(Cc1ccc(Cl)c(Cl)c1)C(=O)N2 (centres undefined) was read as IL1B secr inh -13, HT1080-NT tox inconclusive, HT1080 IDH1KD tx 23µM*, DT40 TDP1 CPT 21µM* and TDP1 cell noCPT inconclusive.
Cc1ccc(Cn2c(=N)c(C(=O)NC3CCCC3)cc3c(=O)n4ccccc4nc32)cc1 was read as IL1B secr inh -7, HT1080-NT tox 12%, HT1080 IDH1KD tx 20%, DT40 TDP1 CPT 10µM* and TDP1 cell noCPT 6.5µM*.
For CN(C)S(=O)(=O)c1ccc(NC(=O)CN2CCN(C(c3ccccc3)c3ccccc3)CC2)cc1 the results were IL1B secr inh 11, HT1080-NT tox -5%, HT1080 IDH1KD tx -4%, DT40 TDP1 CPT inconclusive and TDP1 cell noCPT 21µM*.
COc1ccc(COc2cccc(C=O)c2)cc1 was read as IL1B secr inh 14, HT1080-NT tox -19%, HT1080 IDH1KD tx -12%, DT40 TDP1 CPT 3.7µM* and TDP1 cell noCPT 4.6µM*.
`O=C(NCC1CCCN1S(=O)(=O)c1ccccc1)C(=O)NC1CC1` (centres undefined) gave IL1B secr inh 5, HT1080-NT tox 6%, HT1080 IDH1KD tx 3%, DT40 TDP1 CPT 0% and TDP1 cell noCPT -6%.
`Cc1cccc(NC(=O)CN(C)S(=O)(=O)c2cccc3cccnc23)c1` gave IL1B secr inh -5, HT1080-NT tox 21%, HT1080 IDH1KD tx -7%, DT40 TDP1 CPT inconclusive and TDP1 cell noCPT -23%.
Cc1ccc(COCCN2CCN(S(=O)(=O)c3ccc(C)cc3)CCC2=O)cc1 was read as IL1B secr inh 34, HT1080-NT tox 3%, HT1080 IDH1KD tx 1%, DT40 TDP1 CPT inconclusive and TDP1 cell noCPT inconclusive.
CC(=O)Nc1cc(-c2ccccc2)ccc1O was read as IL1B secr inh 13, HT1080-NT tox -6%, HT1080 IDH1KD tx -3%, DT40 TDP1 CPT 21µM* and TDP1 cell noCPT inconclusive.
Cc1cc(N2CCN(c3ccccc3)CC2)nc2ccccc12 was read as IL1B secr inh 95, HT1080-NT tox 1%, HT1080 IDH1KD tx -3%, DT40 TDP1 CPT -14% and TDP1 cell noCPT -3%.
Screening Cc1ccc(S(=O)(=O)C(C#N)c2nc3ccccc3nc2N2CC(C)OC(C)C2)cc1C (centres undefined) returned IL1B secr inh 18, HT1080-NT tox -13%, HT1080 IDH1KD tx -20%, DT40 TDP1 CPT inconclusive and TDP1 cell noCPT 15µM*.
`Cc1ccc(CNC(=O)CS(=O)Cc2nc(-c3ccccc3F)oc2C)cc1` (centres undefined) gave IL1B secr inh 0, HT1080-NT tox -2%, HT1080 IDH1KD tx 16%, DT40 TDP1 CPT -19% and TDP1 cell noCPT 14%.
For CC(=O)N1CCN(c2ccc(NC(=O)c3ccc([N+](=O)[O-])o3)cc2Cl)CC1 the results were IL1B secr inh -102*, HT1080-NT tox 3.3µM*, HT1080 IDH1KD tx 6.5µM*, DT40 TDP1 CPT 0.41µM* and TDP1 cell noCPT 0.92µM*.
Screening CC(C)(C)c1ccc(C(=O)N2CCN(C(=O)c3ccco3)CC2)cc1 returned IL1B secr inh 6, HT1080-NT tox -11%, HT1080 IDH1KD tx 17%, DT40 TDP1 CPT inconclusive and TDP1 cell noCPT inconclusive.
CN(C)S(=O)(=O)N1CCC(n2nccc2NC(=O)CCCc2ccccc2)CC1 was read as IL1B secr inh -2, HT1080-NT tox 0%, HT1080 IDH1KD tx 0%, DT40 TDP1 CPT -27% and TDP1 cell noCPT -8%.
Screening COCc1c(C(=O)OCC(=O)c2c(N)n(CC(C)C)c(=O)n(C)c2=O)oc2ccccc12 returned IL1B secr inh 3, HT1080-NT tox -11%, HT1080 IDH1KD tx -1%, DT40 TDP1 CPT 18µM* and TDP1 cell noCPT 21µM*.
COc1ccc(/C=C/C(=O)c2ccc(O)cc2O)cc1OC was read as DT40 TDP1 CPT inconclusive and TDP1 cell noCPT 15µM*.
`COc1ccccc1NC(=O)Cc1nnc(SCC(=O)NC2CCCCC2)n1C` gave IL1B secr inh 26, HT1080-NT tox -1%, HT1080 IDH1KD tx -1%, DT40 TDP1 CPT 5% and TDP1 cell noCPT 11%.
For CCOC(=O)c1cnc2oc3ccccc3n2c1=O the results were IL1B secr inh 27, HT1080-NT tox 2%, HT1080 IDH1KD tx 0%, DT40 TDP1 CPT 0% and TDP1 cell noCPT 4%.
`Cc1ccc(NC(=O)/C=C/c2ccco2)cc1F` gave DT40 TDP1 CPT 7.3µM* and TDP1 cell noCPT 9.2µM*.
`Cc1ccc(N2CCN(C3=NC(=O)C(Cc4ccccc4)S3)CC2)cc1` (centres undefined) gave IL1B secr inh 4, HT1080-NT tox 7%, HT1080 IDH1KD tx 11%, DT40 TDP1 CPT 29µM* and TDP1 cell noCPT 23µM*.
For Cc1ccccc1NS(=O)(=O)c1ccc(C(=O)NCC(c2ccco2)N2CCCCC2)cc1 (centres undefined) the results were IL1B secr inh -13, HT1080-NT tox -5%, HT1080 IDH1KD tx -11%, DT40 TDP1 CPT inconclusive and TDP1 cell noCPT 23µM*.
For N#Cc1ccc(C(=O)Nc2nc3ccccc3[nH]2)cc1 the results were IL1B secr inh -19, HT1080-NT tox inconclusive, HT1080 IDH1KD tx inconclusive, DT40 TDP1 CPT 4% and TDP1 cell noCPT inconclusive.
Screening CCN(CC)c1ccc2c(C)cc(=O)oc2c1 returned IL1B secr inh 2, DT40 TDP1 CPT 0% and TDP1 cell noCPT -9%.
Screening O=C(NCc1ccncc1)c1cccc(S(=O)(=O)N2CCc3ccccc32)c1 returned IL1B secr inh -12, HT1080-NT tox inconclusive, HT1080 IDH1KD tx -17%, DT40 TDP1 CPT 21µM* and TDP1 cell noCPT inconclusive.
CCOC(=O)CC(NC(=O)c1cc2c(=O)n3cccc(C)c3nc2s1)c1ccc(OCC)c(OC)c1 (centres undefined) was read as DT40 TDP1 CPT 5% and TDP1 cell noCPT -4%.
For Cc1ccc(NC(=O)c2cc(S(=O)(=O)NCCC3=CCCCC3)ccc2F)cc1 the results were IL1B secr inh -65*, HT1080-NT tox -16%, HT1080 IDH1KD tx -25%, DT40 TDP1 CPT inconclusive and TDP1 cell noCPT inconclusive.
O=[N+]([O-])c1cccc(S(=O)(=O)NC2CC3CCC2C3)c1 (centres undefined) was read as IL1B secr inh 5, HT1080-NT tox 0%, HT1080 IDH1KD tx -1%, DT40 TDP1 CPT -10% and TDP1 cell noCPT -1%.
